{
  "source": "PubChem BioAssay (NCI)",
  "note": "About 83,000 compounds went through this panel and 20% of them were active in at least one assay; those are over-represented in the sample as a whole.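 48-hour exposure, single concentration, 96-well plates; percent growth endpoint where 0 means no net growth. Active: below 10.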 A number with no mark means an inactive call. Activity calls are given as the source filed them.",
  "data": [
    {"tested_on": "RXF 393 renal", "assay": "NCI-60 one-dose screen, 48 h (100 = growth as untreated, 0 = no growth, -100 = all killed)", "conditions": "10 µM", "values": [
      {"smiles": "CC(=O)OC1CC2C(C)(C)OC3CC(=O)OCC32C2CCC3(C)C(=CCC3c3ccoc3)C12C", "note": "(stereo not given)", "growth": "105%"},
      {"smiles": "CCC(O)CC(CC)CO", "note": "(stereo not given)", "growth": "119%"},
      {"smiles": "CC(=Nc1ccccc1)C1=C(O)C(Cc2cccc(F)c2)NC1=O", "note": "(stereo not given)", "growth": "41.7%"},
      {"smiles": "Cc1c(O)cccc1O", "growth": "77.7%"},
      {"smiles": "CC1CCCCN1C(=S)Nc1ccc(S(=O)(=O)N2CCCCC2)cc1", "note": "(stereo not given)", "growth": "109%"},
      {"smiles": "C=C1CC/C=C(\\C)C(=O)C[C@@H]2[C@@H]1CC2(C)C", "growth": "55.1%"},
      {"smiles": "N#C/C(=C\\c1cc(O)c(O)c(O)c1)C(N)=O", "growth": "99.6%"},
      {"smiles": "C#CCSc1nnnn1-c1ccc(Br)c(C)c1", "growth": "68.3%"},
      {"smiles": "Brc1cnc2ccccc2c1", "growth": "121%"},
      {"smiles": "O=C1C=C(O)C(=O)C=C1O", "growth": "150%"},
      {"smiles": "COC(=O)Nc1nc2ccc(C(=O)c3ccc(F)cc3)cc2[nH]1", "growth": "-41.2% (active)"},
      {"smiles": "CCOC(=O)C1=C(C)NC(=O)NC1c1cccs1", "note": "(stereo not given)", "growth": "99.7%"},
      {"smiles": "CCOC(=O)Nc1cc2c(c(N)n1)N=C(c1ccccc1)CO2", "growth": "27.3%"},
      {"smiles": "COC(=O)c1cccnc1", "growth": "105%"},
      {"smiles": "O=[N+]([O-])c1cccc(C(F)(F)F)c1", "growth": "98.7%"},
      {"smiles": "CC(=O)Cc1ccc(-c2ccccc2)cc1", "growth": "102%"},
      {"smiles": "Cc1ccc(C(=O)NC2c3ccccc3Oc3ccccc32)cc1", "growth": "74.9%"},
      {"smiles": "CC1(c2ccccc2)NC(=O)NC1=O", "note": "(stereo not given)", "growth": "110%"},
      {"smiles": "COc1cc2c3c(n(C)c(=O)c2cc1OC)-c1cc2c(cc1C3=O)OCO2", "growth": "75.7%"},
      {"smiles": "O=[N+]([O-])c1ccc(-c2ncc(-c3ccc(Br)cc3)o2)cc1", "growth": "106%"}
    ]}
  ]
}
